# The supplement of paper PMC11417369
# ± gives the standard deviation of the averaged measurements. The full ranking holds about 25,000 sequences; the median of “ln(normalized median fluorescence intensity)” is about 10, and the highest 2% start at about 12. This excerpt belongs to a sample that is enriched for the highest values.
# Tested on: PfAP2-G AP2 domain (GST-tagged)
# Experiment: gcPBM binding intensity (ln(normalized median fluorescence intensity)); higher = stronger DNA binding
# In short: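 Binding intensity is defined as the maximum Masliner-normalised natural-log median intensity across replicate spots for either probe orientation. It was measured on an Agilent 4 × 180k array of primer-extended double-stranded 36-bp intergenic genomic probes and negative controls, to which GST-tagged P. falciparum DNA-binding domains made in E. coli were applied for 1 h in 1× PBS with 1% milk, 0.2 mg/ml BSA, 0.5% salmon testes DNA and 0.03% Triton X-100. Detection was by Alexa488 anti-GST antibody and scanning at 488 nm.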
row,Sequence,gcPBM binding intensity (ln)
1,ACCTTAAATAATACATGTACAAAAAAATTTATAATA [XGTACX_site1043],11 ± 0.49
2,TTGTACTACAATCCTTTATTTATTTAAACCTGTATG [CACACA_negctrl_site428],11.6 ± 1.1
3,AAAAAAGAACGCATAGTGCATATCTAAAAGATTTTT,9.85 ± 0.014
4,GTCTTAAAAATTAAAACACACGTTCACTTTCATATT [CACACA_site5803],10.05 ± 0.021
5,ATATATATTTATATATGTACATATTTTTGTGTATTT [XGTACX_site1183],11.3 ± 0.79
6,TTCTAAAATTATATAGTGCAATTATATTAATTTTTC,9.785 ± 0.078
7,CGAAACCATATGTACACACACATATATAAATATGTA [CACACA_site7082],11.3 ± 0.88
8,ATTTATATATAATATACACACATATAATCCACATAT [CACACA_site699],10.15 ± 0.035
9,TATTTGTGTATTTTTACACACATTAATATATTTATA [CACACA_site7562],9.9 ± 0.2
10,TAAGGTTCATTAAAGTGTACACATAAATACCGTAAC [XGTACX_site8212],11.6 ± 0.95
11,GAAAACAAATATGTAGCACACATTCACATAATATAT [CACACA_site8731],9.97 ± 0.014
12,AGAAATATATATATATATATATATATATATATATAT [TGCATGCA_negctrl_site375],10 ± 0.88
13,CATATTCCCCCCCACACACACACACGCATACATACC [CACACA_site7148],11.8 ± 0.6
14,GAAAGAATAAAATAAACATGCAAATAAAACATAAAA [TGCATGCA_site471],9.81 ± 0.2
15,AGATATTAAAACGTTACACACATTTATATATCTTCT [CACACA_site908],9.74 ± 0.2
16,AAAAAATATAAAACGAGTACATATATAATAAGCAAA [XGTACX_site1360],11.4 ± 0.82
17,TCTTTAATGATGTGTACACAAGAAAACATTGTTAAG [CACACA_site5299],11.7 ± 0.89
18,TTTCATTTTAGAAGTACACACAAAAAATAAAATAAT [CACACA_site2141],11.6 ± 0.92
19,AGTAATAATCGGCATGCATGTCAGTGGTAGTATATA [TGCATGCA_site312],10.3 ± 0.41

row,Sequence,gcPBM binding intensity (ln)
1,ATATATGAAAATATATGTACACAACATATAAAATAG [XGTACX_site5132],11.4 ± 0.83
2,ATATTGTGTTATAAATGTACACAATTTCCTTTCATA [XGTACX_site7481],11.3 ± 0.79
3,ATTATTTATTATTTCTGTACGTATAAAAATAACATT [XGTACX_site1671],11.7 ± 1.1
4,TCGGGAGGGGGGAAGCGTACATATATAAAATTATTA [XGTACX_site4683],11.7 ± 0.76
5,GCCTATATGTTTAGTTGTACTCCTAATATTATTTGT [XGTACX_site6060],11.7 ± 1.1
6,TTAAAAATTATGGATACACACATATATATATATATT [CACACA_site2383],10.2 ± 0.2
7,TATATATATATGTGTAGTACAACAAATATGAAAAAT [XGTACX_site4059],11.7 ± 0.86
8,ACTTGTAAGAAACACACACACACACCCATATATATA [CACACA_site796],10.2 ± 0.14
9,TTTTGGATCATTTGTTGTACATATGCAAAAAAAAAA [XGTACX_site3157],11.3 ± 0.91
10,TATTTTATATAAAGGTGTACTTATACAAAAATATAT [XGTACX_site7435],11.5 ± 0.88
11,CAGGCGTGAAATATACGTACACACATTATTTATATT [XGTACX_site5337],11.8 ± 0.94
12,ACATTAAAAAAAAAATGTACATAAATATTTTTCCTT [XGTACX_site4361],11.1 ± 0.59
13,AATAATTTCCAAAAATGTACATATATTTACATATAT [XGTACX_site1790],10.9 ± 0.52
14,AAAAATTTAAGTGGGGGTACATTTTTTTAACACCTT [XGTACX_site1093],11.6 ± 0.66
15,ATATAAAACAACGGGTGTACAAAAAAATAAATAATA [XGTACX_site4094],11.3 ± 0.76
16,TATGATTTTAATGAAACACACAATTTTATGTTAATA [CACACA_site311],9.82 ± 0.11
17,AATGCTATCTTCTTATTTTTCATACACAACATGAAC [CACACA_negctrl_site1809],10.2 ± 0.11
18,AAAAAGAAAAAAGAAAGTACAAATATACACATTTTT [XGTACX_site3343],10.9 ± 0.54
19,TTCATCTTAAAATTGGGTACATAACACAAAGTATAA [XGTACX_site1894],11.3 ± 0.93

row,Sequence,gcPBM binding intensity (ln)
1,AAAAAAAAAATTGAAAGTACACAAATGGGGTATTAT [XGTACX_site3960],11.5 ± 0.87
2,TATATAATATTACGTTGTACACTTTAATCTCCCTTC [XGTACX_site5577],11.1 ± 0.7
3,TTTTTTTTTTTTTTTTTTTTTTTATGTTCTTAAAAA [GTGCAC_negctrl_site62],9.56 ± 0.35
4,ATATATATGGATGGACGTACGTATGTATGTAATTTC [XGTACX_site4135],11.3 ± 0.64
5,AAAATTTTTTACTTTACACACATTTTGTATATTTTG [CACACA_site1730],9.98 ± 0.23
6,AGAATAAGAATTATTAGTACTTATAAATATTATATT [XGTACX_site7228],10.9 ± 0.58
7,AATGTACAAATACGTACACACATATATATATATATA [CACACA_site1542],11.6 ± 0.93
8,AACTGTAATTTTATACGTACATAAATAATATTATAT [XGTACX_site4277],11.7 ± 0.93
9,AAATAAAATAAAAGCACACAAAATGTAAATAATTAT [CACACA_site2775],10.01 ± 0.035
10,ATATATATATACATATGTACATATAAAATAATTTTG [XGTACX_site3731],11.1 ± 0.74
11,ACTTCAAAAATAAACTGTACGTAAAAAAAAAAAAAA [XGTACX_site795],11.5 ± 1
12,ATATGTTACTTTACATAAAGAAGAAGAAGAAGAAAA [CACACA_negctrl_site985],9.805 ± 0.064
13,ATACGAAAAAAAAAAAGTACACAAAAATATCTACAT [XGTACX_site2051],11.7 ± 1.1
14,ACAAAAATGAGATGGTGTACGCACAAATAAATAATA [XGTACX_site5221],11.7 ± 0.79
15,ACATATAAATTGTGTACACATATATATATATTTTTT [CACACA_site5946],11.8 ± 1
16,GTATATATGTATATGTGTACACATATTCTTAACTCA [XGTACX_site309],11.6 ± 0.89
17,ATAATACCATTAATTTGTACATATATATTATATATA [XGTACX_site4345],10.9 ± 0.49
18,GGTGATATAATATATACATGCACATATATATTATTA [TGCATGCA_site970],9.9 ± 0.042
19,AACTTCTTTTTTATAACACACAAAATATAAATACAA [CACACA_site4313],10.2 ± 0.43
